# FBPA Giardia inh: blocks Giardia fructose-bisphosphate aldolase activity; A8B2U2; purified Giardia FBPA; Potency, µM (highest dose often 59.6 µM), for the others: at the highest dose activity, negative = inhibition, most hits filed as inhibitors; hit rate 0.71% among 290,000; AID 2451; note: potency is the fitted concentration of half-maximal effect; % is set by controls: 0 for no effect and ±100 for the full control effect; nearly all actives have a fitted effect of over 55% in size
#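 40 nM FBPA preincubated 10 min at RT with compound (up to 57.5 uM final), then substrate plus GAPDH/TPI/NAD/arsenate coupling and diaphorase/resazurin added. Fluorescence read after 20 min at RT, 525/598 nm.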
# LmPK inhibitor: blocks Leishmania mexicana pyruvate kinase activity; Q27686; purified LmPK, Kinase-Glo ATP luminescence, 1 h; Potency, µM (series often up to 57.5 µM), inactives show top-dose activity change, negative = inhibition, usual class: inhibitors; hit rate 0.37% among 290,000; AID 1721; note: potency is the fitted concentration of half-maximal effect; % is set by controls: 0 for no effect and ±100 for the full control effect
# Target sequence (Q27686 whole entry, looked up): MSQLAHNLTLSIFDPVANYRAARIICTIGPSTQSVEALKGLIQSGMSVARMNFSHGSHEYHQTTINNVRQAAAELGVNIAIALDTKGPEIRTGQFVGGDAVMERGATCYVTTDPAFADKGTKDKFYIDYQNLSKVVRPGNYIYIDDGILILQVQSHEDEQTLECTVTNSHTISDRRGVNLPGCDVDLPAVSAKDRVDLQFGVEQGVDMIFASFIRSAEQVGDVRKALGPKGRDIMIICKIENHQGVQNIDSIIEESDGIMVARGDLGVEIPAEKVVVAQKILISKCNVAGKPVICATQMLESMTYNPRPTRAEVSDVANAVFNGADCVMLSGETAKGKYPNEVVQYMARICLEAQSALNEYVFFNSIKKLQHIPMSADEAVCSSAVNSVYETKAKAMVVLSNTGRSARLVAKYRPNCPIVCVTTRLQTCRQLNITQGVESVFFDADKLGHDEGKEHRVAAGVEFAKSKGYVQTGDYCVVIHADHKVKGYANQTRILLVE
#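 In 50 mM imidazole pH 7.2 with 7 mM MgCl2, LmPK (0.1 nM) turned over PEP (0.5 mM) and ADP (0.1 mM) for 1 h at room temperature. Luciferase read-out of ATP.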
# Tb PYK inh: blocks Trypanosoma brucei pyruvate kinase; Q57TT1; hit rate 0.12% among 410,000; AID 624173; Potency, µM (series often up to 76.8 µM), for the others: at the top dose activity, negative = inhibition, actives largely listed as inhibitors; TbPYK enzyme, Kinase-Glo Plus ATP luminescence, 45 min; note: potency is the fitted concentration of half-maximal effect; % is set by controls: 0 for no effect and ±100 for the full control effect; nearly all actives have a fitted effect of over 50% in size
#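 Assay buffer: 50 mM TEA pH 7.2, 100 mM KCl, 10 mM MgCl2, 0.05% BSA, 0.01% Tween-20. Pyruvate kinase from T. brucei plus substrate met compound, then ADP (130 uM final). Luminescence was read post 45 min RT.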
# Shiga toxin inh: Shiga toxin inhibition; Vero cells, Shiga toxin protein synthesis inhibition reporter; inhibition, % at 38.7 µM; hit rate 9.2% among 290,000; AID 2315; in the data active = inhibition mostly above about 28%, no sharp cut-off; inactive = mostly below about 43%; note: 0% is about no effect
# CHX counter: affects cycloheximide protein synthesis inhibition readout, counter-screen | cell reporter, cycloheximide protein synthesis inhibition counterscreen | max response, % | hit rate 12% among 300,000; in the data active = max response mostly above about 13%, no sharp cut-off; inactive = mostly below about 14%; note: read at 38.3 µM for the half of the compounds with a filed dose; 0% is about no effect
# RE007 growth inh: less growth of the S. pombe RE007 Vpr strain | S. pombe RE007 Vpr strain, BacTiter-Glo ATP luminescence, 24 h | Potency, µM (doses to about 92.2 µM), for the others: at the highest dose activity change, negative = less growth, hits mostly inhibitors | hit rate 0.21% among 360,000; active = well fitted falling curve with a large enough effect; inconclusive = small, poorly fitted or top-dose-only effect; inactive = no such curve, though single readings can be large or run the other way; note: potency is the fitted concentration of half-maximal effect; % is set by controls: 0 for no effect and ±100 for the full control effect; nearly all actives have a fitted effect of over 50% in size
#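 Fission yeast RE007 carrying one integrated HIV-1 vpr copy, seeded at OD 0.01 in PMG+AL medium with 23 nL pinned compound. Grown 24 h at 30 degrees; viability read by BacTiter-Glo luminescence after 5 min.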
# * = called active by the depositor; ? = inconclusive; . = no result given; + = active, no number; [ ] = dose if it differs, or a comment. The full list was thinned out, with hits kept by preference. Unless noted, calls come from the whole dose curve; as a rule, active = well fitted curve in the direction sought with a large enough effect; inconclusive = small, poorly fitted or top-dose-only effect, or another doubt; inactive = no such curve, though single readings can be large; an effect the other way counts as inactive or inconclusive.
SMILES,FBPA Giardia inh,LmPK inhibitor,Tb PYK inh,Shiga toxin inh,CHX counter,RE007 growth inh
O=C(CN1C(=O)CSC1=O)Nc1ccc(N2CCOCC2)cc1,-28.6%,1.6%,1.3%,-3.2,-1.9,5.2%
Nc1cc(N)nc(SCc2cccnc2)n1,-1.1%,6.1%,-7.4%,34.2,7.1,-3.1%
CCCCCCCCCCCCCCC[C@@H](O)[C@H](CO)NC(=O)CCCCCCC,-3.0%,.,.,.,.,.
COc1ccc(-c2n[nH]c(=S)n2Cc2ccccc2)cc1OC,29.3%,?,?,-14.0,-5.6,9.9%
O=C(CSc1ccc(-c2ccccn2)nn1)c1ccc([N+](=O)[O-])cc1,?,4.3%,-3.3%,68.8,3.8,-2.8%
CN(Cc1ccco1)c1nc(-c2ccccc2C(F)(F)F)nc2ccccc12,-6.5%,.,.,.,.,.
Cc1ccc(-n2c(-c3cc(-c4ccco4)[nH]n3)n[nH]c2=S)c(Br)c1,-8.5%,?,?,-4.2,1.9,14.1%
Cc1occc1C(=O)O/N=C(\N)c1ccc(Cl)cc1,1.1%,-19.8%,-3.2%,135.9*,66.1*,-19.1%
CCCn1nnc(NC(=O)/C=C/c2ccccc2)n1,-3.1%,0.5%,-6.4%,51.9,16.7*,-11.2%
COc1cccc(-c2cc(C(=O)NCCc3ccc(C)cc3)[nH]n2)c1,.,.,-3.5%,.,.,.
CCOC(=O)c1cc(C)n(CCc2ccccc2)c1C,1.3%,-1.4%,0.8%,27.4,22.0*,-22.9%
O=C(c1cc(-c2ccccn2)nc2ccccc12)N1CCN(c2ncccn2)CC1,4.9%,3.2%,-1.1%,-9.9,3.2,-8.9%
Nc1cc([N+](=O)[O-])cc2oc(-c3ccccc3)cc12,-0.7%,0.3%,0.1%,53.5*,53.0*,-1.9%
CCOC(=O)c1cc(-c2ccc(C)cc2)n(CCC(=O)Nc2ccc(OC)c(OC)c2)c1C,.,.,0.3%,.,.,.
Cc1cc(C(=O)O/N=C(\N)c2ccncc2)ccc1[N+](=O)[O-],-1.7%,-11.0%,4.4%,80.5*,40.9*,-5.9%
O=C(Nc1ccc(Br)cc1)Nn1cnnc1,.,-4.7%,-4.3%,21.2,11.5*,-6.4%
O=C(O)CCc1ccc(-c2ccccc2)n1-c1ccc(C(=O)O)cc1,-1.6%,5.6%,-9.5%,39.4,-0.3,-12.3%
O=C(OCC(=O)N1CCCC1)c1ccccc1OCc1ccccc1,-0.8%,0.5%,-3.2%,12.9,20.9*,-0.3%
Cn1c(SCc2ccccc2F)nc2c([nH]c3ccccc32)c1=O,.,.,4.1%,.,.,.
C=CCn1c(N)c(C(=O)Nc2ccc(C)cc2)sc1=S,-5.8%,3.4%,-12.0%,14.6,30.1*,.
Nc1nc(Cl)nc2ccc(Br)cc12,-1.8%,-2.5%,-21.3%,53.1*,66.8*,-11.9%
COc1ccccc1-c1cncnc1NCCN1CCOCC1,-3.9%,.,.,.,.,.
O=C(CSc1nncs1)Nc1ccc2c(c1)OCO2,2.5%,-1.5%,1.1%,54.2,25.0*,-0.9%
COc1ccc(OCCn2c(=O)sc3ccccc32)cc1,0.4%,1.4%,-0.5%,80.6*,24.6*,12.4%
Cc1cccc(NC(=O)NC(C)CCc2ccccc2)c1 (stereo not given),1.4%,0.5%,0.4%,12.5,21.2*,6.8%
SMILES,FBPA Giardia inh,LmPK inhibitor,Tb PYK inh,Shiga toxin inh,CHX counter,RE007 growth inh
O=C1c2ccccc2C(=O)c2cc(S(=O)(=O)Nc3ccccc3)ccc21,-25.2%,0.2%,-4.0%,-12.1,1.5,-13.6%
O=C(NCCN1CCOCC1)c1sc2cc(Cl)ccc2c1Cl,2.2%,1.3%,2.7%,45.0*,17.3*,-8.9%
Clc1ccc(N/N=C/c2cccnc2)cc1,0.0%,2.7%,-11.2%,30.5*,20.2,85.0%
CCOC(=O)CSC1=Nc2ccccc2C2=NC(CCC(=O)NCc3ccc(OC)cc3)C(=O)N12 (stereo not given),.,.,0.8%,.,.,.
CC(C)(C)C1CCC(=O)N(CCSc2ccccc2)CC1 (stereo not given),-11.4%,-0.1%,-2.5%,61.8*,32.2*,3.7%
Cc1ccc(NC(=O)CN2CCCCCC2)c(Br)c1,1.0%,-1.1%,8.2%,81.2*,35.7*,-13.2%
O=C1C=CC(=O)N1c1ccc2c(c1)C(NC(=O)C(F)(F)F)c1ccccc1-2 (stereo not given),.,.,?,.,.,39.8µM*
O=C(O)c1ccc(N=NNc2cccc([N+](=O)[O-])c2)cc1,14.8%,-24.0%,-9.9%,108.4*,41.8*,3.4%
COc1cc(-c2noc(-c3ccc(NC4CCCC4)c([N+](=O)[O-])c3)n2)cc(OC)c1OC,.,.,0.0%,.,.,.
O=C(COC(=O)c1ccccc1Cl)NCc1ccco1,.,.,-4.4%,.,.,-3.0%
Cc1cccc(OCC(=O)Nc2nnc(-c3ccco3)s2)c1,-0.2%,-1.1%,-8.1%,-10.6,-0.8,-13.7%
Cn1nnnc1SCc1csc(Nc2ccccc2)n1,-17.3%,5.8%,1.1%,123.1*,27.8*,8.8%
O=C(NCCNC(=O)c1ccc(Cl)cc1Cl)c1ccc(Cl)cc1Cl,.,.,-5.6%,.,.,-3.1%[18.4 µM]
Cc1ccccc1CNC(=O)C1CCN(c2nnc(-n3c(C)ccc3C)s2)CC1,.,.,-1.4%,.,.,.
CSc1nsc(N/N=C/c2ccccc2)c1C#N,-0.3%,0.5%,-15.1%,51.0*,30.5*,-10.8%
COc1ccc(-c2noc(C3CCCN(C(=O)c4cccc(F)c4)C3)n2)cc1 (stereo not given),-5.9%,1.4%,-3.0%,.,-2.2,26.7%
Cc1c(C(=O)N(C)c2cccc(C(F)(F)F)c2)sc2nc3n(c(=O)c12)CCCCC3,.,.,-4.0%,.,.,.
COc1ccc(-c2nc3ccc(C)cn3c2Cc2ccc(C)cc2)cc1OC,.,.,1.5%,.,.,?
Cc1cccn2cc(-c3ccc4c(c3)NC(=O)CO4)nc12,-17.5%,-3.7%,-13.0%,60.9*,31.1*,-18.1%
CCc1cc(-c2n[nH]c(C)c2-c2ccccc2Cl)c(O)cc1OC,-19.7%,-0.8%,1.9%,80.1*,31.6*,-10.8%
O=C(O)/C(=C\c1ccc(-c2ccccc2[N+](=O)[O-])o1)c1ccccc1,-14.3%,-15.6%,1.1%,27.6*,11.1,-13.6%
O=C1NC(=O)/C(=C\c2ccccc2OCc2ccc([N+](=O)[O-])cc2)N1,-3.0%,-0.5%,-19.9%,-11.8,-5.2,0.1%
CC(C)=C1C2C=CC1C1C(=O)N(c3ccc4c(c3)OCO4)C(=O)C21 (stereo not given),-21.9%,8.9%,-2.7%,29.1,8.0,31.6µM*
O=C(Nc1ccccc1C(=O)N/N=C/c1ccco1)c1ccccc1,-6.6%,?,-9.1%,+,16.6,?

# Source: PubChem (National Center for Advancing Translational Sciences (NCATS))
